A short description of the assay: qHTS assay to identify small molecule inhibitors of chordoma cells - UCH-1 (AID 1259355). For potency: series mostly up to about 46 µM. Note: nearly all actives have a fitted effect of over 55% in size. The gist of the method: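 Luminescent ATP read-out (CellTiter-Glo, 30min at room temperature) measured viability of UCH-1 cells exposed for 48hr to test drugs at 15 concentrations, co-dosed with a five-agent combination of auranofin, camptothecin, doxorubicin, rubitecan and topotecan.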
A general note: Quantitative high-throughput screening tests each substance at several concentrations.

Here are results for 23 molecules from PubChem BioAssay (NCATS).

Results filed as inconclusive are left out. Where a call stands in place of a potency, no number is given. The source made the active and inactive calls. Calls come from the whole dose curve; as a rule, active = well fitted cell-killing curve with a large enough effect; inconclusive = small, poorly fitted or top-dose-only effect, or effect the other way; inactive = no such curve, though single readings can be large or run the other way.
Potency is the fitted concentration of half-maximal effect.

As to `[2H]C([2H])([2H])[C@H](N)Cc1ccccc1`, the Potency result was “inactive”. To `O=C1CCCCC1CN1CCCCC1` (stereo not drawn) belongs “inactive”. Under `CC(=O)OCC(=O)[C@H]1CC[C@H]2[C@@H]3CC[C@H]4C[C@H](O)CC[C@]4(C)[C@H]3C(=O)C[C@]12C` stands “inactive”. Under `CCOC(=O)c1ccccc1C(=O)OCC` stands “inactive”. Regarding `CCC(N)Cc1c[nH]c2ccccc12` (stereo not drawn), the Potency result was “inactive”. To `CCCCCc1cc(O)c2c(c1)OC(C)(C)[C@@H]1CCC(C)=C[C@@H]21` belongs “inactive”; to `CCNC(C)Cc1cccc(C(F)(F)F)c1` (stereo not drawn), “inactive”; to `O=[N+]([O-])c1cc(I)c(O)c(I)c1`, “inactive”.

`CCCCNCC(O)c1ccc(O)cc1` (stereo not drawn): the Potency result is “inactive”.

For `CCNCC(O)c1cccc(O)c1` (stereo not drawn), the Potency entry was “inactive”.

In the case of `CC(Cc1ccccc1)NC=O` (stereo not drawn), the Potency entry was “inactive”. In the case of `[S]=[Sb](=[S])[S][Sb](=[S])=[S]`, the Potency result is “inactive”. To `[H+].[H+].[Hg+2].[O-]B([O-])[O-].[c-]1ccccc1` belongs 8.91 µM (active); to `Oc1ccc2c3c1O[C@H]1[C@@H](O)CC[C@@]4(O)[C@@H](C2)N(CC2CCC2)CC[C@]314`, “inactive”; to `OC[C@@H](O)[C@H]1O[C@@H]2O[C@H](C(Cl)(Cl)Cl)O[C@@H]2[C@H]1O`, “inactive”. As to `CCCN1CCCC2Cc3[nH]ncc3CC21` (stereo not drawn), the Potency result was “inactive”. Under `Cc1ccccc1-n1c(CF)nc2ccc(N)cc2c1=O` stands “inactive”. To `CNC(=O)OCC[N+](C)(C)C` belongs “inactive”.

Turning to `OC(c1ccccc1)(c1ccccc1)C1CN2CCC1CC2` (stereo not drawn), the Potency entry is “inactive”. To `CC(C)Nc1ccc(Nc2ccccc2)cc1` belongs “inactive”. To `N#CN` belongs “inactive”. To `CNC(C)C(O)c1ccc(O)cc1` (stereo not drawn) belongs “inactive”; to `CCOc1ccc2c3c1O[C@H]1[C@@H](O)C=C[C@H]4[C@@H](C2)N(C)CC[C@@]341`, “inactive”.
